For 19 compounds, Potency results are on record in PubChem BioAssay (Tox21).

Experiment [1] is described as follows: qHTS assay to identify small molecule antagonists of the estrogen related receptor (ERR) signaling pathway from Tox21 library - cell viability counter screen (AID 1224834). Further: nearly all actives have a fitted effect of over 30% in size. Further: potency means the concentration at half of the fitted maximal effect. In outline: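 Cytotoxicity of test substances is gauged in the same ERR cells used for the antagonist screen, after 17.5 h of compound treatment at 37 C, by CellTiter-Fluor fluorescence measured after 30 min.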
On the technique in general: qHTS replaces the single test concentration by a dilution series.

The target of experiment [2] is Luciferin 4-monooxygenase (Photinus pyralis) (UniProt P08659). Nature of the experiment: qHTS assay to identify small molecule inhibitors of firefly luciferase (AID 1224835). Further: nearly all actives have a fitted effect of over 25% in size. Further: potency means the concentration at half of the fitted maximal effect. In outline: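 Quantitative HTS format; KM concentrations of both substrates. Purified P. pyralis FLuc activity quantified from luminescence images.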
Luciferin 4-monooxygenase (Photinus pyralis), sequence (P08659 whole entry, looked up): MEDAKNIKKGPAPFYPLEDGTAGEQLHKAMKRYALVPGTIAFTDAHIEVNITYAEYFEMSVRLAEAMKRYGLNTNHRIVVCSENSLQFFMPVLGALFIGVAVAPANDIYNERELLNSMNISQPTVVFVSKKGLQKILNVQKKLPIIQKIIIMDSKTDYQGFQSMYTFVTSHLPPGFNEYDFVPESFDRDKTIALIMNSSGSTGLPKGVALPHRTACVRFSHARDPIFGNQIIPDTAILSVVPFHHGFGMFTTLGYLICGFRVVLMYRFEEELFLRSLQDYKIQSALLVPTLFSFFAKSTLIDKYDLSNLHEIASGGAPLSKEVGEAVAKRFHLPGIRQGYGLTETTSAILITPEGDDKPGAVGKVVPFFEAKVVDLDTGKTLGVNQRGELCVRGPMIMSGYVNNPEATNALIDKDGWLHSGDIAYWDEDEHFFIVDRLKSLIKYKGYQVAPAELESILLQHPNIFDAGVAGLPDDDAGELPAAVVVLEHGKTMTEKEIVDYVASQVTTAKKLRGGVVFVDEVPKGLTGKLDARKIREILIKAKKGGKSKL
Experiment [3] addresses Nuclear receptor subfamily 1 group I member 3 (Homo sapiens) (UniProt Q14994). In words: qHTS assay to identify small molecule agonists of the constitutive androstane receptor (CAR) signaling pathway (AID 1224839). Further: nearly all actives have a fitted effect of over 15% in size. Further: potency means the concentration at half of the fitted maximal effect. In outline: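 HepG2-CYP2B6-hCAR cells, 2500/well, 4 h pre-incubation; compounds 15 conc.; PK11195 0.75 uM final; 24 h, 37 C/5% CO2; ONE-Glo luciferase read.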

A short description of experiment [4]: qHTS assay to identify small molecule antagonists of the estrogen related receptor signaling pathway with the pleiotropic PPARgamma coactivator (PGC) from Tox21 10K library (AID 1224841; call rule not given here; further: actives are mostly falling curves and most rising ones were filed inactive; nearly all actives have a fitted effect of over 50% in size; further: potency means the concentration at half of the fitted maximal effect). The essentials: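 Antagonism in this quantitative HTS is taken from loss of luciferase signal in PGC/ERR cells. Cells (2,000/well) are treated with compounds in DMSO after a 6 h settling period and read by One-Glo luminescence after 18 h.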

Experiment [5] can be described thus: qHTS assay to identify small molecule agonists of the estrogen related receptor signaling pathway with the pleiotropic PPARgamma coactivator (PGC) from Tox21 10K library (AID 1224842). Further: nearly all actives have a fitted effect of over 15% in size. In outline: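 PGC/ERR reporter cells (NTP line) were seeded 2,000 per well, rested 6 h at 37 C/5% CO2, then pin-dosed with compounds in DMSO for 18 h at 37 C; luciferase read by One-Glo luminescence after 30 min at room temperature.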

Experiment [6] addresses Thyrotropin receptor (Homo sapiens) (UniProt P16473). In words: qHTS assay to identify small molecule agonists of the thyroid stimulating hormone receptor (TSHR) signaling pathway (AID 1224843; calls by dose curve; further: nearly all actives have a fitted effect of over 45% in size; further: potency means the concentration at half of the fitted maximal effect). In outline:
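Cell line HEK293 with TSHR; density 800/well. Exposure 30 min RT. Readout HTRF cAMP (cAMP-d2/anti-cAMP-cryptate), 1 h RT before reading.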

Experiment [7] in a line: qHTS assay to identify small molecule agonists of the constitutive androstane receptor (CAR) signaling pathway - cell viability counter screen (AID 1224836). Further: nearly all actives have a fitted effect of over 45% in size. Further: potency means the concentration at half of the fitted maximal effect. In outline: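 HepG2-CYP2B6-hCAR, 2500 cells/well, 4 h pre-incubation; cpd 15 conc + PK11195 0.75 uM final; 23 h, 37 C/5% CO2; CellTiter-Fluor, fluorescence.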
Experiment [8] is described as follows: qHTS assay to identify small molecule antagonists of the estrogen related receptor signaling pathway with the pleiotropic PPARgamma coactivator (PGC) from Tox21 10K library - cell viability counter screen (AID 1224840; active means well fitted cell-killing curve with a large enough effect in the repeat runs, not every such curve was filed as active; further: nearly all actives have a fitted effect of over 40% in size; further: potency means the concentration at half of the fitted maximal effect). The essentials: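 Step one, plate 2,000 PGC/ERR cells per well; step two, incubate 6 h at 37 C/5% CO2; step three, pin-transfer compounds; step four, incubate 17.5 h; step five, add CellTiter-Fluor and read fluorescence after 30 min.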

A short description of experiment [9]: qHTS assay to identify small molecule antagonists of the constitutive androstane receptor (CAR) signaling pathway - cell viability counter screen (AID 1224837). Further: nearly all actives have a fitted effect of over 45% in size. Further: potency means the concentration at half of the fitted maximal effect. The essentials:
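Multiplexed cytotoxicity read-out for the CAR antagonist screen: double-stable HepG2-CYP2B6-hCAR cells co-treated with 50 nM CITCO (final) and compound over 15 concentrations, incubated 23 hr, then assessed by CellTiter-Fluor fluorescence.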

Experiment [10] has as its target Nuclear receptor subfamily 1 group I member 3 (Homo sapiens) (UniProt Q14994). Nature of the experiment: qHTS assay to identify small molecule antagonists of the constitutive androstane receptor (CAR) signaling pathway (AID 1224838). Further: nearly all actives have a fitted effect of over 40% in size. Further: potency means the concentration at half of the fitted maximal effect. The essentials: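 Compounds were titrated across 15 concentrations onto HepG2 cells double-stably expressing hCAR and a CYP2B6-2.2kb reporter, together with 50 nM CITCO (final). After 24 h at 37 C, luciferase activity was measured by luminescence.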

Results filed as inconclusive are left out. The source made the active and inactive calls. Unless noted, the call rests on the fitted dose curve; in most records, active means well fitted curve in the direction sought with a large enough effect in the repeat runs; inconclusive means weak or mixed curves; inactive means no such curve, though single readings can be large; an effect the other way counts as inactive or inconclusive.

Nuclear receptor subfamily 1 group I member 3 (Homo sapiens), sequence (Q14994 whole entry, looked up): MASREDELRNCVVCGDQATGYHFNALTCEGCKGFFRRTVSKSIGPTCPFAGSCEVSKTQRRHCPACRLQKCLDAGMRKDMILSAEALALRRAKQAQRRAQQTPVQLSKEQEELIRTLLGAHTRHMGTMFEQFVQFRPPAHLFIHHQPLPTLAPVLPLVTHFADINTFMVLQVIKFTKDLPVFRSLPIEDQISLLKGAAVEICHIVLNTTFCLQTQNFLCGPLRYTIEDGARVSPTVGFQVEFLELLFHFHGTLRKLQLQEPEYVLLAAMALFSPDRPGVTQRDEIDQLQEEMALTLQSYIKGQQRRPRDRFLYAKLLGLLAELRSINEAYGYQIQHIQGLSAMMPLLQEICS
Thyrotropin receptor (Homo sapiens), sequence (P16473 whole entry, looked up): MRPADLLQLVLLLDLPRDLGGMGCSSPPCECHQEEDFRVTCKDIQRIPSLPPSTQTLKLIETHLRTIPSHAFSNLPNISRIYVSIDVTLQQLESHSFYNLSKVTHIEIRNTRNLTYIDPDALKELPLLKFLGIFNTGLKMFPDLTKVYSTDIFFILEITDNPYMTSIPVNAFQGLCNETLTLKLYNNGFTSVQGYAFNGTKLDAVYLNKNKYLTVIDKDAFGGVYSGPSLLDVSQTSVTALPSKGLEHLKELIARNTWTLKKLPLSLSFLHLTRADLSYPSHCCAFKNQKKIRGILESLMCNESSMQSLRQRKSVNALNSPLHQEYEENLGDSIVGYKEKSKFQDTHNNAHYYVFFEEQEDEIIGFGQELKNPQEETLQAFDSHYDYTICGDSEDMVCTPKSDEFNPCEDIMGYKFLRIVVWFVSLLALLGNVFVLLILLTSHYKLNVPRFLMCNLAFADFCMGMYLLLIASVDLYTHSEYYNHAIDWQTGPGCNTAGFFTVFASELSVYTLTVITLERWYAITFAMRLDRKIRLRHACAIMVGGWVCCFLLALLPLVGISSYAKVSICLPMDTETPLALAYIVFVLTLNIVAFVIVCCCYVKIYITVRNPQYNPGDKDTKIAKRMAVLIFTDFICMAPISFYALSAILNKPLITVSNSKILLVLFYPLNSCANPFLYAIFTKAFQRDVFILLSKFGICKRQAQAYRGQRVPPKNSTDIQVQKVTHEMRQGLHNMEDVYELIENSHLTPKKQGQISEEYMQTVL

As to `Brc1cc2ccccc2c2ccccc12`, the Potency entry in experiment [1], in [2] and in experiment [5] was “inactive” throughout. Further, the Potency in [3] was 17.4 µM (active); in experiment [4] it was 61.6 µM (active).
`CN1CCCC(CC2c3ccccc3Sc3ccccc32)C1` (stereo unspecified): in experiment [1], the Potency is 26.6 µM (active). In addition, the Potency entry in experiment [2], in experiment [3], in experiment [4] and in [6] was “inactive” throughout.
For the compound `C=Cc1ccc(S(=O)(=O)O)cc1`, the Potency entry in experiment [1], in experiment [7], in experiment [8], in [4], in experiment [5] and in [6] was “inactive” throughout. Also, in experiment [2], the Potency is 20 µM (active).
Turning to `O=C1c2ccccc2C(=O)N1CCc1noc(-c2ccc(CN3CCCCCC3)s2)n1`, the Potency in experiment [1] is 49.9 µM (active). In addition, the Potency result in experiment [2], in experiment [9], in [10] and in experiment [3] was “inactive” in each case.
As to `Cc1cccc(O)c1N`, the Potency in experiment [1] was 27.6 µM (active). Also, the Potency result in [2], in [3], in experiment [8], in experiment [4], in experiment [5] and in experiment [6] was “inactive” each time.
Turning to `O=c1cc(-c2ccccc2)oc2cc(O)cc(O)c12`, the figures for the Potency in experiment [1], in [2] and in experiment [3] were 30.6 µM (active), 2.52 µM (active) and 30.6 µM (active), respectively. Further, the Potency entry in experiment [10] is “inactive”.
For `CCOC(=O)c1ccc(O)c(O)c1`, the Potency result in experiment [1], in [2], in experiment [9], in experiment [10], in experiment [8] and in experiment [6] was “inactive” throughout.
As for `CN1C[C@H](C(=O)N[C@]2(C)O[C@@]3(O)[C@@H]4CCCN4C(=O)[C@H](Cc4ccccc4)N3C2=O)C[C@@H]2c3cccc4[nH]cc(c34)C[C@H]21`, the Potency in experiment [1] was 26.6 µM (active). Moreover, the Potency result in experiment [2], in experiment [10], in experiment [3], in experiment [4], in [5] and in experiment [6] was “inactive” each time.
Consider `CN1C(C(=O)Nc2ccccn2)=C(O)c2sccc2S1(=O)=O`, for which the Potency result in experiment [1], in experiment [7], in experiment [9], in [10], in experiment [3] and in [8] was “inactive” throughout.
`Cc1cc2c(OCC(CNC(C)(C)C)OC(=O)c3ccccc3)cccc2[nH]1` (stereo unspecified): the Potency entry in [1], in [2], in experiment [7], in [10], in experiment [3] and in experiment [8] was “inactive” each time. For the same compound, the Potency in experiment [6] is 26.6 µM (active).
Regarding `CC(CC1c2ccccc2CCc2ccccc21)CN(C)C` (stereo unspecified), the Potency in experiment [1] is 33.5 µM (active); in experiment [9], 29.8 µM (active). Moreover, the Potency entry in experiment [2] and in experiment [8] was “inactive” in each case.
As to `CC(=O)c1cc2ccccc2s1`, the Potency entry in experiment [1], in experiment [2], in experiment [7], in experiment [10], in [3] and in experiment [8] was “inactive” each time. The Potency result in [6] was “inactive”.
As for `CC1(CN2CCC(n3c(=O)[nH]c4ccccc43)CC2)OCc2ccccc2-n2cccc21` (stereo unspecified), the Potency in experiment [1] was 23.7 µM (active). Further, the Potency result in experiment [2], in experiment [10] and in experiment [3] was “inactive” in each case.
Consider `Nc1nc2ccc([N+](=O)[O-])cc2s1`, for which the Potency entry in [10] was “inactive”.
`O=C=Nc1cccc(C(F)(F)F)c1`: the Potency result in experiment [2], in [7], in experiment [9], in [8], in [5] and in [6] was “inactive” throughout.
As to `CC(=O)Nc1cc(S(=O)(=O)O)cc2cc(S(=O)(=O)O)c(N=Nc3ccccc3)c(O)c12`, the Potency is 24.3 µM (active) in experiment [1], 30.6 µM (active) in [7] and 27.3 µM (active) in experiment [8]. Besides, the Potency entry in [10], in [3] and in experiment [5] was “inactive” in each case.
Turning to `CN(C)CCC=C1c2ccccc2C=Cc2ccccc21`, the Potency entry in [2], in experiment [7], in [10], in experiment [3], in experiment [8] and in [4] was “inactive” in each case. Also, the Potency entry in experiment [5] was “inactive”.
As to `CC[C@]1(O)C[C@H]2CN(CCc3c([nH]c4ccccc34)[C@@](C(=O)OC)(c3cc4c(cc3OC)N(C=O)[C@H]3[C@@](O)(C(=O)OC)[C@H](OC(C)=O)[C@]5(CC)C=CCN6CC[C@]43[C@@H]65)C2)C1`, the Potency entry in experiment [2], in experiment [3] and in experiment [6] was “inactive” in each case. In experiment [10], the Potency was 0.211 µM (active).
As to `C/C=C\C/C=C/CCCCCCCCOC(C)=O`, the Potency entry in experiment [2], in experiment [7], in experiment [9], in [10], in experiment [3] and in experiment [8] was “inactive” in each case. Further, the Potency result in experiment [5] and in experiment [6] was “inactive” each time.
